Source: PubChem (National Center for Advancing Translational Sciences (NCATS))
Hits are enriched below; roughly 7.6% of the tested compounds scored in any of these assays.
BRCA1 expr act: qHTS Assay to Identify Small Molecule Activators of BRCA1 Expression; Potency, µM (top dose mostly 46.1 µM), for inactives: at the top dose activation, actives largely listed as activators; AID 624202, 2012; 380,000 compounds, 1.1% hits; MCF7-BRCA1-FFLuc reporter, luminescence, 48 h; response scale: scaled: vehicle 0%, 10 µM genistein 100%; note: potency is the fitted concentration of half-maximal effect; nearly all actives have a fitted effect of over 80% in size
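Quantitative HTS in MCF7 cells stably reporting BRCA1 expression via firefly luciferase. Compound treatment lasts 48 h at 37 °C in phenol-red free MEM. Activation is expressed relative to genistein at 10 microM and DMSO.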
Giardia killer: Small Molecules that selectively kill Giardia lamblia: qHTS. Giardia lamblia trophozoite viability. activity change, % at 7.66 µM, hits read low. 340,000 compounds, 0.15% hits; in the data active = activity change below about -80%; inconclusive = between about -30% and that limit;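 note: parasites exposed to compound for two days anaerobically before the ATP read; % is set by controls: 0 for no effect and ±100 for the full control effect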
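Killing of trophozoites was scored by loss of ATP luminescence after a 48 hrs anaerobic exposure to compounds at 37 deg C, using 100 cells per well.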
p53 reactivator: qHTS assay for re-activators of p53 using a Luc reporter | Potency, µM (titrated, usually from 92.2 µM), inactives show at the top dose activity change, positive = activation, usual class: activators | H1299 p53-A138V BP100-luciferase reporter, luminescence, 24 h | 320,000 compounds, 0.063% hits | AID 504706, 2011; note: potency is the fitted concentration of half-maximal effect; % of control where 0% means no effect; nearly all actives have a fitted effect of over 45% in size
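p53-null H1299 cells stably carrying temperature-sensitive p53-A138V and a BP100-luciferase reporter were pinned with compounds (4-point, 1:5 series) and held 24 hrs at 37 deg C. Luminescence was read 10 min after detection reagent.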
Gal4-VP16 FLuc: VP16 counterscreen qHTS for inhibitors of ROR gamma transcriptional activity. 310,000 compounds, 3.5% hits. Potency, µM (highest dose often 53.6 µM), inactives show at the top dose activity, negative = inhibition, most hits filed as inhibitors. Drosophila S2 Gal4-VP16 UAS-luciferase, luminescence, 20 h;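 note: Gal4-VP16 expression switched on by copper sulfate through the metallothionein promoter; potency is the fitted concentration of half-maximal effect; % is set by controls: 0 for no effect and ±100 for the full control effect; nearly all actives have a fitted effect of over 50% in size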
RORg inh: qHTS for inhibitors of ROR gamma transcriptional activity | Nuclear receptor ROR-gamma (Mus musculus), P51450 | Drosophila S2 Gal4-RORgamma UAS-luciferase reporter, 20 h | Potency, µM (highest dose often 53.6 µM), for inactives: at the top dose activity change, negative = inhibition, usual class: inhibitors | 310,000 compounds, 5.4% hits | AID 2551, 2010; note: potency is the fitted concentration of half-maximal effect; % is set by controls: 0 for no effect and ±100 for the full control effect; nearly all actives have a fitted effect of over 60% in size
Target sequence (P51450 whole entry, looked up, the tested form may be a part): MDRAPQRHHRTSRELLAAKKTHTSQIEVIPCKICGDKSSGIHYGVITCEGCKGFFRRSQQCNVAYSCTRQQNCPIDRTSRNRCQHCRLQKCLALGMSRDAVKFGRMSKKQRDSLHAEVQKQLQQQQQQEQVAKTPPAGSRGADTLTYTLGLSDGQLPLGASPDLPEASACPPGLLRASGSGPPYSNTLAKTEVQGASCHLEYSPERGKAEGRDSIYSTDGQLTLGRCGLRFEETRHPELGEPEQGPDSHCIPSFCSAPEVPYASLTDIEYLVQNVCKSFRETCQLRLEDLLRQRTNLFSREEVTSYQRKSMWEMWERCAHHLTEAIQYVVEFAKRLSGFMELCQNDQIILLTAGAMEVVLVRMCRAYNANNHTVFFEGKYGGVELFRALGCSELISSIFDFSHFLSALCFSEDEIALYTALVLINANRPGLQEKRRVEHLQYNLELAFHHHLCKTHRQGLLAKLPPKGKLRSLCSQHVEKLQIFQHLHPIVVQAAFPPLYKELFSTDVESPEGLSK
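Stably transfected Drosophila Schneider cells are the test system, with ROR gamma fused to Gal4 and luciferase under UAS control; luminescence is read after 20 hr of 700 uM copper sulfate induction at ambient temperature.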
ELG1 repair inh: qHTS screen for small molecules that inhibit ELG1-dependent DNA repair in human embryonic kidney (HEK293T) cells expressing luciferase-tagged ELG1. HEK293T ELG1-luciferase reporter, luminescence, 16 h; DNA damage induced by 5-fluorouridine. Potency, µM (titrated, usually from 46.1 µM), for the others: at the highest dose activity change, negative = inhibition, actives largely listed as inhibitors. 330,000 compounds, 2.3% hits; note: potency is the fitted concentration of half-maximal effect; % is set by controls: 0 for no effect and ±100 for the full control effect; nearly all actives have a fitted effect of over 55% in size
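Quantitative HTS, concentration-response format. 2,000 cells/well co-treated with 5-fluorouridine and compound, 16 hr in 5% CO2 at 37 °C; ONE-Glo luminescence read after 30 min.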
Numbers without * were called inactive; ? = inconclusive; / = not tested or not shown; [ ] = another dose, or the depositor's remark. Unless noted, calls come from the whole dose curve; as a rule, active = well fitted curve in the direction sought with a large enough effect; inconclusive = small, poorly fitted or top-dose-only effect, or another doubt; inactive = no such curve, though single readings can be large; an effect the other way counts as inactive or inconclusive.

SMILES	BRCA1 expr act	Giardia killer	p53 reactivator	Gal4-VP16 FLuc	RORg inh	ELG1 repair inh
CC(CC(=O)NCc1ccc(F)cc1)c1ccccc1 (configuration not stated)	-7%	-16	-2%	4%	-3%	16%
CCCCN(C)C(=O)Cn1cnc2sc(C)cc2c1=O	4%	-8	-8%	4%	7%	6%
COc1cnc(-c2ccccn2)nc1N(C)c1ccccc1	-46%	-15	?	?	7.9µM*	?
CCOc1cc(N2CCOCC2)c(OCC)cc1NC(C)C(=O)N1CCC(C)CC1 (configuration not stated)	1%	-11	-1%	?	26%	9.2µM*
CC(C)N(C(=O)CSc1nc2ccccc2n1Cc1ccc(F)cc1)C(C)C	-43%	3	1%	?	?	18µM*
COc1cccc(NC(=O)CSc2nc3c([nH]c4ccccc43)c(=O)n2C)c1	-70%	10	1%	-10%	-20%	?
O=C(Cn1ncc2c(=O)oc3ccccc3c21)N1CCN(c2ccc(Cl)cc2)CC1	5%	/	/	/	/	/
Cc1ccc(C)c(-c2nnc(NC(=O)COc3ccccc3)o2)c1	-3%	3	-2%	/	/	10%
C#CCNC(=O)/C=C/c1ccc(OC)cc1	13µM*	18	?	0%	?	?
CCOC(=O)c1[nH]c2ccc(F)cc2c1NC(=O)C(C)N1CCc2cc(OC)c(OC)cc2C1 (configuration not stated)	-78%	4	7%	-3%	8%	4.1µM*
COc1ccc(CCNC(=S)Nc2cccc(C)c2)cc1	15%	-23	-1%	10µM*	7.1µM*	-6%
COc1cc(C)ccc1OCc1cc(C(=O)NC(C)Cn2cncn2)no1 (configuration not stated)	5µM*	7	-5%	-8%	-15%	?
COc1ccc(NC(=S)N2CCC(Cc3ccccc3)CC2)cc1OC	-16%	10	16%	16µM*	13µM*	-24%
Cc1cccc(Oc2nc(-c3ccccn3)nc3ccccc23)c1	-9%	-6	7%	2.2µM*	0.56µM*	?
COc1ccc(-c2ccc3[nH]c4c(c3c2)CCN2C[C@@H]([C@H](C)O)[C@@H](N(C)C(=O)Nc3cc(Cl)cc(Cl)c3)C[C@@H]42)cc1	-85%	/	/	/	/	/
Cc1ccc(CSc2ccc3nnc(-c4ccccn4)n3n2)cc1	-46%	-22	-1%	2%	13%	-3%
Cc1[nH]nc2ncc(C(=O)c3cc(F)ccc3O)cc12	2%	-1	0%	3%	12%	18µM*
S=C(Nc1ccc2nc(-c3ccccn3)c(-c3ccccn3)nc2c1)N1CCOCC1	15%	-15	1%	-6%	-27%	6%
O=C(CCCOc1ccccc1)Nc1ccc(Cl)c(S(=O)(=O)N2CCOCC2)c1	-48%	11	2%	/	/	13µM*
CCc1ccc2c(c1)c(=O)c(S(=O)(=O)c1ccccc1)cn2CC(=O)Nc1cc(C)ccc1C	14%	/	/	/	/	/
C/C(=N\NC(=O)c1ccoc1C)c1ccccc1	4µM*	-22	9%	-6%	-41%	?
Cc1[nH]c2ccccc2c1/C=N/Nc1nc(Nc2ccccc2)nc(N2CCOCC2)n1	-34%	-3	2%	0%	?	23µM*
CC(=O)OC1CCC2(C)C(CCC3C4CC=C(C(C)=O)C4(C)OC(=O)CC32)C1 (configuration not stated)	-59%	/	/	/	/	/
C=C1C(=O)O[C@@H]2C[C@@H](C)[C@@H]3C=CC(=O)[C@@]3(C)[C@@H](OC(C)=O)[C@H]12	-58%	-25	-14%	1.3µM*	1.3µM*	?
Cc1ccc(-c2c(C(=O)O)c3ccccc3[nH]c2=O)cc1	-13%	22	5%	-7%	0%	5%
SMILES	BRCA1 expr act	Giardia killer	p53 reactivator	Gal4-VP16 FLuc	RORg inh	ELG1 repair inh
O=C(CN1C(=O)c2ccc([N+](=O)[O-])cc2C1=O)NC1CCS(=O)(=O)C1 (configuration not stated)	2%	7	6%	/	/	6%
O=C(O)CCC(=O)Nc1ccc(C(=O)OC2CCCCC2)cc1	-47%	-17	-11%	?	18µM*	?
C1=Nc2ccccc2CN1c1ccccc1	7.1µM*	-7	?	-10%	5%	?
O=C(Nc1ccc(-c2ccccc2)cc1)c1ccc2c(c1)S(=O)(=O)c1ccccc1C2=O	7%	-5	/	/	/	/
O=C(Nc1nc(-c2ccccn2)cs1)c1ccc2c(c1)OCCO2	5%	-28	7%	10µM*	3.2µM*	?
CCOC(=O)CC(=O)Nc1ccc(Br)cc1C(=O)O	-1%	0	-2%	-19%	1.6µM*	-7%
CCOc1ccccc1NC(=O)CSc1nnc(CCC(=O)Nc2ccccc2F)n1C	5%	-11	-7%	-2%	2%	-12%
Fc1cccc(COc2ccccc2C(=S)N2CCCC2)c1	45%	8	-2%	3%	11µM*	-4%
CN(C)S(=O)(=O)c1ccc(C(=O)Nc2nnc(-c3cccs3)o2)cc1	-23%	-20	8%	1.3µM*	0.63µM*	?
O=C(NCc1ccc(Cl)cc1)c1cccnc1	8%	-6	-5%	-3%	1%	?
C=CCC1NS(=O)(=O)OC(COC)C1C (configuration not stated)	22%	7	8%	5%	-19%	18%
CC(=O)Nc1nc2ccc(NC(=O)c3ccco3)cc2s1	11%	-15	6%	10%	3%	?
COc1ccc(N(Cc2ccccc2)C(=O)CSc2nnc(Cn3nnc4ccccc43)o2)cc1	-56%	-26	3%	-4%	1%	18µM*
